Screening results (PubChem BioAssay)
An excerpt weighted towards active compounds, which were near 14% of everything screened.
Giardia FBPA inh: Giardia lamblia aldolase inhibition; Potency, µM (top dose mostly 59.6 µM), for inactives: at the highest dose activity, negative = inhibition, hits mostly inhibitors; hit rate 0.71% among 290,000; A8B2U2; purified Giardia FBPA; also: potency is read from the fitted curve at half-maximal effect; nearly all actives have a fitted effect of over 55% in size
Target sequence (A8B2U2 whole entry, looked up): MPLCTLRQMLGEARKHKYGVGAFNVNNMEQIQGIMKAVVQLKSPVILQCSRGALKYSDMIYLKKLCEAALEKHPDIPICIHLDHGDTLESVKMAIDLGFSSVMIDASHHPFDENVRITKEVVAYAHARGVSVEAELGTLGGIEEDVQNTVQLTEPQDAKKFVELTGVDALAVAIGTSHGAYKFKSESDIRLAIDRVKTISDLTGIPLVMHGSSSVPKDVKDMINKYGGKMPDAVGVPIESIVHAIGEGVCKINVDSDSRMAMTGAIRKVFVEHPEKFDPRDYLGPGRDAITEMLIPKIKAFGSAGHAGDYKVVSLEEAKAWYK
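40 nM FBPA preincubated 10 min at RT with compound (up to 57.5 uM final), then substrate plus GAPDH/TPI/NAD/arsenate coupling and diaphorase/resazurin added. Fluorescence read after 20 min at RT, 525/598 nm.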
HCMV antiviral: human cytomegalovirus inhibition; hit rate 4.5% among 410,000; HFF cells, HCMV-luciferase reporter, 72 h; stronger effect = lower value; activity change, negative = inhibition, % at 57.5 µM; in the data active = activity change below about -60%; inconclusive = no clear call, values can overlap the other calls; inactive = above about -39%
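After 16 h attachment at 37C, HFF cells received test compound and HCMV-luciferase (1 PFU/cell); reporter luminescence read 72 h later, data normalized against buffer-only and known inhibitor Salinomycin.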
Sm TGR block: blocks Schistosoma mansoni thioredoxin glutathione reductase. purified TGR, DTNB reduction, TNB absorbance 405 nm. hit rate 3% among 360,000. Q962Y6. Potency, µM (titrated, usually from 114 µM), for inactives: at the top dose activity change, negative = inhibition, most hits filed as inhibitors. AID 485364; also: potency is read from the fitted curve at half-maximal effect; nearly all actives have a fitted effect of over 60% in size
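TGR 20 nM + NADPH 100 uM (dispensed conc.), cpd preinc 15 min RT; start with NADPH (500 uM addition) then DTNB (15 mM addition). Kinetic TNB absorbance, 405 nm filter. Four-parameter Hill fit across titration.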
Pf growth 48h: inhibits P. falciparum growth in the first generation, 48 h; AID 504832; P. falciparum luciferase growth in erythrocytes, 48 h; Potency, µM (titrated, usually from 28.7 µM), for inactives: top-dose activity change, negative = inhibition, actives largely listed as inhibitors; hit rate 5.9% among 310,000; also: potency is read from the fitted curve at half-maximal effect
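Growth was read as firefly luciferase luminescence after a 48 h, 37 C, 5% CO2 exposure of compounds to reporter-bearing P. falciparum cultures (0.1% parasitemia, 2% hematocrit final) in Albumax-supplemented RPMI 1640.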
Pf growth 96h: inhibits malaria parasite growth, 96 h | P. falciparum luciferase reporter growth, 96 h | Potency, µM (series often up to 28.7 µM), without a hit: at the top dose activity change, negative = inhibition, most hits filed as inhibitors | hit rate 6.9% among 320,000 | AID 504834; also: potency is read from the fitted curve at half-maximal effect
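Two-generation exposure (96 h) targets delayed-death phenotype. Reporter parasites carrying integrated firefly luciferase, in red cells at 2% hematocrit and 0.05% parasitemia final, kept at 37 C, 5% CO2; luminescence loss indicates inhibition.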
Numbers without * were called inactive. Unless noted, calls follow the shape of the dose curve; as a rule, active = well fitted curve in the direction sought with a large enough effect; inconclusive = small, poorly fitted or top-dose-only effect, or another doubt; inactive = no such curve, though single readings can be large; an effect the other way counts as inactive or inconclusive. % is scaled to controls: 0 for no effect and ±100 for the full control effect.

Screening O=C(/C(=C/c1ccc(Cl)cc1)c1nc2ccccc2[nH]1)c1ccccc1 returned Giardia FBPA inh -1.3%, HCMV antiviral -95.7*, Sm TGR block 7.0%, Pf growth 48h 2.94µM* and Pf growth 96h 2.33µM*.
For COc1ccc(N/N=C(/Oc2ccc([N+](=O)[O-])cc2)C(C)=O)cc1 the results were Giardia FBPA inh -1.0%, HCMV antiviral 23.0, Sm TGR block -2.1%, Pf growth 48h inconclusive and Pf growth 96h 11.7µM*.
CCOc1ccc(C(C)NC(=O)c2ccccc2OCc2c(C)noc2C)cc1OCC (centres undefined) was read as HCMV antiviral 30.5, Sm TGR block -4.0%, Pf growth 48h inconclusive and Pf growth 96h 6.57µM*.
O=C(CN1C(=O)CCC1=O)Nc1ccc(Br)cc1 was read as Giardia FBPA inh 0.8%, HCMV antiviral inconclusive, Sm TGR block -33.1%, Pf growth 48h 0.0% and Pf growth 96h 11.7%.
OCCN1CCN(c2nc(-c3ccccc3O)nc3ccccc23)CC1 was read as Giardia FBPA inh -6.8%, HCMV antiviral 37.7, Sm TGR block 4.0%, Pf growth 48h -17.2% and Pf growth 96h inconclusive.
`Cc1ccccc1S(=O)(=O)N1C[C@H]2CON(C)[C@H]2C[C@H]1c1cccc(Oc2ccccc2)c1` gave HCMV antiviral -21.4.
`Nc1ncnc2c1cnn2C1CCCCC1` gave Giardia FBPA inh 0.1%, HCMV antiviral 16.6, Sm TGR block -0.9%, Pf growth 48h 72.9% and Pf growth 96h inconclusive.
CCOC(=O)C1=C(COC(=O)CCOc2ccc(OC)cc2)NC(=O)NC1C (centres undefined) was read as HCMV antiviral 34.3, Sm TGR block -0.6%, Pf growth 48h -23.3% and Pf growth 96h -19.1%.
O=C(Nc1ccc(Oc2ccc3ccccc3c2)cc1)c1ccco1 was read as Giardia FBPA inh -9.2%, HCMV antiviral -68.5*, Sm TGR block 8.1% and Pf growth 48h 2.08µM*.
Screening CCOC(=O)Nc1ccc2c(c1)N(C(=O)CN)c1ccccc1CC2 returned Giardia FBPA inh 43.6%, HCMV antiviral -2.8, Sm TGR block 4.1%, Pf growth 48h 11.7µM* and Pf growth 96h inconclusive.
`CCc1c(C)c(C#N)c2nc3ccccc3n2c1Cl` gave Giardia FBPA inh 5.5%, Sm TGR block 11.2µM*, Pf growth 48h inconclusive and Pf growth 96h -2.7%.
`O=C(NCc1ccccc1)C(c1ccc(O)cc1)N(C(=O)Cn1nnc(-c2cccs2)n1)c1ccc2c(c1)OCCO2` (centres undefined) gave Giardia FBPA inh -5.3%, HCMV antiviral -30.4, Sm TGR block -10.8%, Pf growth 48h 11.7µM* and Pf growth 96h -8.4%.
For CCC(=O)N1CCc2cc(Br)cc(S(=O)(=O)N3CCC(C(=O)NC(C)(C)C)CC3)c21 the results were Giardia FBPA inh 13.7%, HCMV antiviral 4.3, Sm TGR block 24.3%, Pf growth 48h inconclusive and Pf growth 96h 34.3%.
`CCOC(=O)CSc1nc2cc3c(cc2c(=O)n1CCCC(=O)NCCc1ccc(OC)c(OC)c1)OCO3` gave HCMV antiviral 21.0 and Sm TGR block 4.8%.
Screening CC(C)Cc1ccc(CN2CCCC(NC(=O)CCN3CCOCC3)C2)cc1 (centres undefined) returned HCMV antiviral -3.0, Sm TGR block 2.2%, Pf growth 48h -16.9% and Pf growth 96h inconclusive.
`O=C(COC(=O)/C=C/c1cccc(C(F)(F)F)c1)NC(=O)NCc1ccco1` gave HCMV antiviral 0.0.
For Cc1ccc(CNc2nc(N)c([N+](=O)[O-])c(NCc3ccccc3)n2)cc1 the results were Giardia FBPA inh 4.4%, HCMV antiviral -61.2*, Sm TGR block 10.4%, Pf growth 48h 16.1% and Pf growth 96h 3.8%.
C=CCOC(=O)N[C@@H](c1ccccc1)[C@@H](C)[N+](=O)[O-] was read as Giardia FBPA inh 0.4%.
For C#CCOCCOCCOCCNc1nc(N2CCOCC2)nc(N2CCN(C(=O)[C@H]([C@@H](C)CC)n3cc(CCCCN)nn3)CC2)n1 the results were Giardia FBPA inh -4.9%, HCMV antiviral -5.3, Sm TGR block -19.1%, Pf growth 48h inconclusive and Pf growth 96h 8.28µM*.
Screening CCC1=Nc2cc(C(=O)NCCCOC)ccc2Sc2ccc(Br)cc21 returned HCMV antiviral -87.4* and Sm TGR block 0.5%.
For CCc1ccc(N(C(=O)c2csnn2)C(C(=O)NC(C)(C)CC)c2cccnc2)cc1 (centres undefined) the results were Giardia FBPA inh 2.6%, HCMV antiviral 15.0, Sm TGR block -0.6%, Pf growth 48h -20.8% and Pf growth 96h inconclusive.
CCOCc1cnc(C)nc1NCC(=O)c1c(C)[nH]c2ccc(OC)cc12 was read as Giardia FBPA inh -1.6%, HCMV antiviral -31.8, Sm TGR block 5.5% and Pf growth 96h 0.415µM*.
For COc1ccc(C2=Nn3c(nnc3C3CCCCC3)SC2)cc1OC the results were Giardia FBPA inh 7.0%, HCMV antiviral -38.9, Sm TGR block -8.0% and Pf growth 96h 4.65µM*.
Screening COc1cccc(/C(O)=C2\C(=O)C(=O)N(c3ccccn3)C2c2ccccc2OC)c1 (centres undefined) returned Giardia FBPA inh 10.6%, HCMV antiviral 14.8, Sm TGR block inconclusive, Pf growth 48h 8.1% and Pf growth 96h 5.22µM*.
Screening COCCNC(=O)c1ccc(Cn2c(SCC(=O)NC(C)C)nc3ccccc3c2=O)cc1 returned HCMV antiviral -5.5 and Sm TGR block -1.0%.
`COc1cccc2sc(NN)nc12` gave Giardia FBPA inh -28.7%, HCMV antiviral 29.1, Sm TGR block 14.2%, Pf growth 48h -18.8% and Pf growth 96h inconclusive.
For CC(=O)c1cnc(Oc2cc(Cl)ccc2Cl)nc1C the results were Giardia FBPA inh 7.5%, HCMV antiviral 11.4, Sm TGR block 3.0%, Pf growth 48h -5.4% and Pf growth 96h 11.1%.
For CC(=O)N1CCC(N(Cc2ccco2)C(=O)Nc2cccc(C)c2)CC1 the results were HCMV antiviral 21.4 and Sm TGR block -0.2%.
Screening COCCCNC(=O)c1ccc(Cn2c(=O)c3ccccc3n(Cc3ccc(Cl)cc3)c2=O)cc1 returned HCMV antiviral 13.2 and Sm TGR block 2.3%.
